Our source for the AC50 and outcome values is PubChem BioAssay AID1117313 (National Center for Advancing Translational Sciences (NCATS), 2015).

Calls of active or inactive are those of the source. Calls follow the shape of the full dose curve.

For this test the following is noted: Ebola virus entry reporter assay, ratio channel. Background: Reporter assays use an easily measured gene product as a stand-in for the process of interest.
With `COC(=O)Nc1nc2ccc(C(=O)c3cccs3)cc2[nH]1`, the AC50 (commonly the concentration at which the activity in the assay is half-maximal) was 0.544 µM (active). As to `COC(=O)Nc1nc2ccc(C(=O)c3ccccc3)cc2[nH]1`, the AC50 is 3.43 µM (active). Regarding `CO[C@H]1C[C@@H]2CC[C@@H](C)[C@@](O)(O2)C(=O)C(=O)N2CCCC[C@@H]2C(=O)O[C@H]([C@@H](C)C[C@@H]2CC[C@H](O)[C@H](OC)C2)CC(=O)[C@H](C)C=C(C)[C@@H](O)[C@@H](OC)C(=O)[C@H](C)C[C@H](C)C=CC=CC=C1C`, the outcome was inactive. For the compound `COc1cccc2c1C(=O)c1c(O)c3c(c(O)c1C2=O)C[C@@](O)(C(C)=O)C[C@H]3O[C@H]1C[C@H](N)[C@H](O)[C@H](C)O1`, the AC50 was 2.73 µM (active).

With `CCCSc1ccc2nc(NC(=O)OC)[nH]c2c1`, the AC50 was 4.32 µM (active).

For the compound `CC[C@]1(O)C[C@@H]2CN(CCc3c([nH]c4ccccc34)[C@@](C(=O)OC)(c3cc4c(cc3OC)N(C)[C@H]3[C@@](O)(C(=O)OC)[C@H](OC(C)=O)[C@]5(CC)C=CCN6CC[C@]43[C@@H]65)C2)C1`, the AC50 was 0.122 µM (active). Regarding `Cc1nnc(C(C)C)n1C1C[C@H]2CC[C@@H](C1)N2CC[C@H](NC(=O)C1CCC(F)(F)CC1)c1ccccc1` (some centres undefined), the outcome was inactive. With `CN1[C@@H]2CC[C@H]1CC(OC(c1ccccc1)c1ccccc1)C2` (some centres undefined), the AC50 is 3.85 µM (active). On to `CCCNCC(O)COc1ccccc1C(=O)CCc1ccccc1` (centres undefined), for which the concentration at half-maximal activity (AC50) is 8.63 µM (active). For the compound `CC[C@H]1OC(=O)[C@H](C)[C@@H](O[C@H]2C[C@@](C)(OC)[C@@H](O)[C@H](C)O2)C(C)[C@@H](O[C@@H]2O[C@H](C)C[C@H](N(C)C)[C@@H]2O)[C@](C)(OC)C[C@@H](C)C(=O)[C@H](C)[C@@H](O)[C@]1(C)O` (some centres undefined), the AC50 is 4.85 µM (active). Consider `C[C@]12CC[C@@H]3c4ccc(O)cc4C[C@@H](CCCCCCCCCS(=O)CCCC(F)(F)C(F)(F)F)[C@H]3[C@@H]1CC[C@@H]2O` (some centres undefined), for which the result was inactive. For `C[C@@H]1O[C@@H](O[C@H]2CC[C@@]3(C)[C@H](CC[C@@H]4[C@H]3C[C@@H](O)[C@]3(C)[C@@H](C5=CC(=O)OC5)CC[C@]43O)C2)C[C@H](O)[C@@H]1O[C@H]1C[C@H](O)[C@H](O[C@H]2C[C@H](O)[C@@H](O)[C@@H](C)O2)[C@H](C)O1` (stereo in doubt), the AC50 is 1.4 µM (active). Turning to `NCCCC(O)(P(=O)(O)O)P(=O)(O)O`, the result was inactive. With `CCCCc1oc2ccc(NS(C)(=O)=O)cc2c1C(=O)c1ccc(OCCCN(CCCC)CCCC)cc1`, the AC50 is 2.43 µM (active). Take `CN1CCN(CCCN2c3ccccc3Sc3ccc(C(F)(F)F)cc32)CC1`: the AC50 is 2.73 µM (active).

For `CN(C)CCCN1c2ccccc2CCc2ccc(Cl)cc21`, the AC50 was 5.44 µM (active). Take `CCC1=C[C@@H]2CN(C1)Cc1c([nH]c3ccccc13)[C@@](C(=O)OC)(c1cc3c(cc1OC)N(C)[C@H]1[C@@](O)(C(=O)OC)[C@H](OC(C)=O)[C@]4(CC)C=CCN5CC[C@]31[C@@H]54)C2`: the AC50 was 0.0863 µM (active).

Consider `CN1CCC[C@@H]1CCO[C@](C)(c1ccccc1)c1ccc(Cl)cc1`, for which the AC50 is 1.53 µM (active).

`CC[C@]1(O)C[C@H]2CN(CCc3c([nH]c4ccccc34)[C@@](C(=O)OC)(c3cc4c(cc3OC)N(C=O)[C@H]3[C@@](O)(C(=O)OC)[C@H](OC(C)=O)[C@]5(CC)C=CCN6CC[C@]43[C@@H]65)C2)C1`: the AC50 is 0.137 µM (active).

As to `CCN(CC)CCNC(=O)c1c(C)[nH]c(/C=C2\C(=O)Nc3ccc(F)cc32)c1C`, the AC50 is 1.53 µM (active). As for `COC1=CC(=O)C[C@@H](C)[C@]12Oc1c(Cl)c(OC)cc(OC)c1C2=O`, the result was inactive. Consider `CO[C@H]1C[C@@H]2CC[C@@H](C)[C@@](O)(O2)C(=O)C(=O)N2CCCC[C@@H]2C(=O)O[C@H]([C@H](C)C[C@@H]2CC[C@H](OCCO)[C@H](OC)C2)CC(=O)[C@H](C)C=C(C)[C@@H](O)[C@@H](OC)C(=O)[C@H](C)C[C@H](C)C=CC=CC=C1C`, for which the outcome was inactive. `CC[C@H]1OC(=O)[C@H](C)[C@@H](O[C@H]2C[C@@](C)(OC)[C@@H](O)[C@H](C)O2)[C@H](C)[C@@H](O[C@@H]2O[C@H](C)C[C@H](N(C)C)[C@@H]2O)[C@](C)(O)C[C@@H](C)CN(C)[C@H](C)[C@@H](O)[C@]1(C)O`: the AC50 was 3.06 µM (active). The same measure, in the same setting: to `CN(C)CCOc1ccc(/C(=C(/CCCl)c2ccccc2)c2ccccc2)cc1` belongs 1.09 µM (active).
